High-throughput results: PubChem, National Center for Advancing Translational Sciences (NCATS)
FBPA coupling cs: qHTS Assay for Inhibitors of Fructose-1,6-bisphosphate Aldolase from Giardia Lamblia: Coupling assay counterscreen; coupling enzyme system counterscreen, AmpLite Red fluorescence; activity change, negative = inhibition, % at 58.2 µM, hits read low; hit rate 0.67% among 290,000; in the data active means activity change below about -30%
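Activity here indicates interference with the coupling reaction, not aldolase inhibition. Compounds at 57.5 uM final met coupling enzymes for 10 min at RT; substrate and AmpLite Red detection followed, with a 525/598 nm fluorescence read after 20 min.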
Tau ThT inhib: qHTS for Inhibitors of Tau Fibril Formation, Thioflavin T Binding; recombinant tau K18 P301L, heparin-induced fibrillization, ThT fluorescence; hit rate 2.1% among 270,000; Potency, µM (doses to about 57.4 µM), inactives show top-dose activity, negative = inhibition, hits mostly inhibitors; further: potency means the concentration at half of the fitted maximal effect; nearly all actives have a fitted effect of over 55% in size
Target sequence (P10636 561-689 P618L limits assumed): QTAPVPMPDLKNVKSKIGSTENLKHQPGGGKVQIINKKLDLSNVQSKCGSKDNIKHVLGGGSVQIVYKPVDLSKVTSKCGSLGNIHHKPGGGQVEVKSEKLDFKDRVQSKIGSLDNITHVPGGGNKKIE
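ThT emission at 510 nm, taken 1 hr after adding 30 uM dye, quantifies aggregates formed when 20 uM heparin acts on human tau K18 P301L for 6 hr at 37 C.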
Tau fluor cs: Counterscreen qHTS for Inhibitors of Tau Fibril Formation, Fluorescence Polarization; tau K18 P301L Alexa594 fluorescence, heparin fibrillization; Potency, µM (top dose mostly 57.7 µM), without a hit: at the top dose activity change, negative = decrease; AID 1463, 2008; hit rate 0.93% among 280,000; further: potency means the concentration at half of the fitted maximal effect; nearly all actives have a fitted effect of over 55% in size
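Human tau K18 P301L (15 uM unlabeled, 0.24 uM Alexa 594-labeled) in 100 mM sodium acetate pH 7 with 20 uM heparin, 6 hr at 37 C. ThT 30 uM added, 1 hr ambient; Alexa 594 FP and total fluorescence read at 555/632 nm.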
G9a block: qHTS Assay for Inhibitors of Histone Lysine Methyltransferase G9a; Potency, µM (highest dose often 102 µM), without a hit: at the top dose activity, negative = inhibition, hits mostly inhibitors; Histone-lysine N-methyltransferase EHMT2 (Homo sapiens), Q96KQ7; G9a H3K9 monomethylation, AlphaScreen, 2 h; hit rate 8.8% among 350,000; further: potency means the concentration at half of the fitted maximal effect; nearly all actives have a fitted effect of over 75% in size
Target sequence (Q96KQ7 913-1193 limits assumed): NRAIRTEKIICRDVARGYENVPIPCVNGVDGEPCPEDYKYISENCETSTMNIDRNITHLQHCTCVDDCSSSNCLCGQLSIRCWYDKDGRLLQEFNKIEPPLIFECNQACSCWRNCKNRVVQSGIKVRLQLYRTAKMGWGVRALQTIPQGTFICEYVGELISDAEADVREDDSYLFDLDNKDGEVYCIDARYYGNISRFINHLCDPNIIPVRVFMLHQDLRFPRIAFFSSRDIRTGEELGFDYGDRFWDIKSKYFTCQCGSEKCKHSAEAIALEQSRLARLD
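Chemiluminescent proximity detection of H3K9 monomethylation, read after 10 min bead incubation in the dark. Reaction: 20 nM G9a, 500 nM biotin-H3K9 peptide, 20 uM SAM cofactor, 2 h, room temperature, following 15 min enzyme-compound preincubation.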
Sfp PPTase inh: qHTS Assay for Inhibitors of Bacillus subtilis Sfp phosphopantetheinyl transferase (PPTase); Biochemical Sfp PPTase activity, qHTS; Potency, µM, without a hit: largest response in the series, negative = inhibition, hits mostly inhibitors; hit rate 3.5% among 310,000; AID 1490, 2009;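 further: the enzyme is Sfp with the accession as filed and its product quenches rhodamine fluorescence; potency means the concentration at half of the fitted maximal effect; 0% = enzyme reaction without inhibitor and -100% = no enzyme wells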
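Buffer: 50 mM Hepes-Na pH 7.6, 10 mM MgCl2, 0.01% Nonidet P-40, 0.01% BSA. Enzyme 15 nM, pre-exposed to compound 15 min; substrates then added and fluorescence change tracked over 30 min.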
Tau fibril FP: qHTS for Inhibitors of Tau Fibril Formation, Fluorescence Polarization. Potency, µM (top dose mostly 57.7 µM), for the others: at the top dose activity, negative = inhibition, actives largely listed as inhibitors. hit rate 0.39% among 280,000. AID 1468, 2008. Microtubule-associated protein tau (Homo sapiens), P10636. K18 P301L tau heparin fibrillization, Alexa594 FP, 6 h; further: potency means the concentration at half of the fitted maximal effect; nearly all actives have a fitted effect of over 55% in size
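Steps: dispense K18 P301L tau (15 uM plus 0.24 uM Alexa 594 tracer, final) in pH 7 sodium acetate; add compound; add heparin (20 uM final); incubate 6 hr, 37 C; add ThT (30 uM final); after 1 hr ambient, read FP.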
An asterisk follows results filed as active; ? = inconclusive; . = not tested or not shown; [ ] = dose if it differs, or a comment. Shown are actives, neighbours in structure and some others; about 11% of the full set was active somewhere. Unless noted, the call rests on the fitted dose curve; in most records, active means well fitted curve in the direction sought with a large enough effect; inconclusive means small, poorly fitted or top-dose-only effect, or another doubt; inactive means no such curve, though single readings can be large; an effect the other way counts as inactive or inconclusive. Unless noted, on the % scale 0 is the no-effect control and ±100 the full control effect.

SMILES	FBPA coupling cs	Tau ThT inhib	Tau fluor cs	G9a block	Sfp PPTase inh	Tau fibril FP
Cc1c(O)ccc(/C(Cc2ccc3ccccc3n2)=N\N)c1O	-0.7	7.08µM*	11.2µM*[quencher]	8.91µM*	11.7%	8.9%
COc1ccccc1OCC(=O)O	3.1	1.6%	2.8%	?	23.0%	1.4%
Oc1cccc(O)c1O	.	.	.	3.55µM*	39.8µM*	.
O=C(NCC1CCCO1)c1cccc(S(=O)(=O)N2CCOCC2)c1 (centres undefined)	.	.	.	4.8%	18.5%	.
O=C(NC(=S)NNC(=O)c1ccccc1O)c1ccccc1	0.6	.	.	31.6µM*	10.2%	.
COc1ccccc1CCNC(=O)C(=O)NCC(c1ccco1)S(=O)(=O)c1cccs1 (centres undefined)	.	0.1%	-10.0%	3.1%[59 µM]	.	-4.2%
Cc1cc2n(n1)CCCN2C(=O)Nc1ccc(Cl)cc1	.	11.8%	-21.8%	-2.9%[59 µM]	.	-8.9%
COC(=O)C1=C(C)N(CC(C)C)C(=O)/C1=C\c1cccs1	6.8	?	-29.3%	39.8µM*	2.9%	?
COc1ccc(NC(=O)c2oc3ccc(S(=O)(=O)N4CCC5(CC4)OCCO5)cc3c2C)cc1Cl	.	4.4%	?	-0.5%[59 µM]	.	?
O=C(Cc1cccs1)NC1CC(=O)N(c2cccc(F)c2)C1 (centres undefined)	.	-3.7%	-8.2%	5.3%[59 µM]	.	-6.8%
COC(=O)c1ccc(C2NC(=O)c3c(sc(C)c3C)N2)cc1 (centres undefined)	1.6	?	-12.7%	5.62µM*	15.8µM*	-13.2%
CCOC(=O)c1sc2nc(-c3ccco3)c3c(c2c1N)CC(C)(C)OC3	-3.3	?	-27.4%	?	8.91µM*	4.3%
COc1ccc(-c2nc(S(=O)(=O)c3ccc(C)cc3)c(NCc3ccccc3)o2)cc1	.	?	-9.1%	11.2µM*	.	-1.8%
COc1cccc(OC)c1-c1nn2c(-c3cc(-c4ccccc4)n[nH]3)nnc2s1	-0.5	?	-16.1%	3.55µM*	?	-11.8%
Nc1ccccc1SCc1c(Cl)cccc1Cl	-1.6	2.5%	-2.0%	75.4%[59 µM]	21.7%	-5.8%
O=[N+]([O-])c1cc(Cl)ccc1NCCNS(=O)(=O)c1ccccc1	-0.6	12.6µM*	?	-2.8%[59 µM]	-5.8%	4.4%
Cc1ccc2nc(C)cc(C(=O)Nc3nccs3)c2c1	-1.2	-7.5%	-4.2%	10.3%	13.3%	0.7%
CCCCOC(=O)C1=C(C)NC(=O)NC1c1ccccc1 (centres undefined)	0.0	.	.	28.4%	12.8%	.
COc1ccc(-c2cc(C(C)=O)c(C)n2CCC(=O)Nc2ccc(C(F)(F)F)cc2)cc1	.	-6.0%	?	-14.1%[59 µM]	.	-13.3%
CCOC(=O)C1CCCN(C2CC(=O)N(c3ccccc3)C2=O)C1 (centres undefined)	-0.5	-5.4%	-3.7%	.	1.2%	2.0%
COc1ccc(-c2nc(C)c(CCNC(=O)c3cccc(C)c3)s2)cc1OC	.	?	-13.8%	14.5%[59 µM]	.	2.6%
N#Cc1sc2nc(C3CC3)cc(-c3ccccc3)c2c1N	0.4	?	-24.7%	184.9%	-15.1%	?
CCOC(=O)C1=C(C)Nc2sc(C(=O)c3ccc(F)cc3)c(N)c2C1c1ccc(C(=O)OC)cc1 (centres undefined)	-5.0	-2.1%	15.8µM*[quencher]	?	-17.3%	?
Cc1ccccc1-c1nnn(CC(=O)Nc2sc3c(c2C#N)CCC(C(C)(C)C)C3)n1 (centres undefined)	.	-1.8%	?	1.9%[59 µM]	.	?
Cc1nnc(NC(=O)CSc2nnc(CNC(=O)C34CC5CC(CC(C5)C3)C4)n2C2CCCCC2)s1	1.0	?	-8.2%	4.6%[59 µM]	18.3%	-8.9%
O=C1CC(c2ccccc2)Sc2nc3ccccc3n21 (centres undefined)	0.6	-13.4%	-7.1%	?	8.6%	-11.6%
COc1cc(-c2nc3ccccn3c2/N=C/c2cccc(F)c2)ccc1O	3.9	?	-27.2%	17.8µM*	-19.3%	-8.2%
